Screens: PubChem BioAssay, The Scripps Research Institute Molecular Screening Center
Rows were chosen to be rich in hits. Some 3.5% of all compounds tested hit in one or more screens of this group.
TEAD-YAP block = TEAD-YAP interaction inhibition, primary screen, TEAD-YAP interaction inhibitor project, luminescence, HEK-TIYL cells; TEAD-Gal4/YAP UAS-luciferase luminescence; 640,000 tested, 1.4% active; AID 1259422, 2018; inhibition, % at 9.12 µM; in the data active = inhibition above about 32%;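 note: 0% = median of test compound wells and 100% = reference inhibitor wells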
GPR151 activ = activators of human GPR151, primary screen, cell-based, PathHunter beta-arrestin, luminescence | G-protein coupled receptor 151 (Homo sapiens), Q8TDV0 | PathHunter beta-arrestin GPR151 cells | activation, % at 11.2 µM | 650,000 tested, 1% active | AID 1508602, 2020; in the data active = activation above about 4.9%;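 note: 0% = median of compound wells and 100% = cells with positive control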
MITF primary = MITF inhibitors, primary screen, biochemical, AlphaScreen, human; 650,000 tested, 0.91% active; inhibition, % at 2.6 µM; Microphthalmia-associated transcription factor (Homo sapiens), O75030; AlphaScreen MITF homodimerization, bead proximity signal; in the data active = inhibition above about 50%;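 note: 0% = vehicle wells with protein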
FBW7 activator = FBW7 E3 ligase activators, primary screen, biochemical, AlphaScreen, human; F-box/WD repeat-containing protein 7 (Homo sapiens), Q969H0; AlphaScreen FBW7–phospho-cyclin E peptide binding, activator screen; normalized activity (activation), % at 26.1 µM; 650,000 tested, 0.13% active; AID 1259310, 2017; in the data active = normalized activity above about 1.9%;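 note: purified mutant Fbw7 with reduced substrate affinity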
Target sequence (Q969H0 whole entry, looked up): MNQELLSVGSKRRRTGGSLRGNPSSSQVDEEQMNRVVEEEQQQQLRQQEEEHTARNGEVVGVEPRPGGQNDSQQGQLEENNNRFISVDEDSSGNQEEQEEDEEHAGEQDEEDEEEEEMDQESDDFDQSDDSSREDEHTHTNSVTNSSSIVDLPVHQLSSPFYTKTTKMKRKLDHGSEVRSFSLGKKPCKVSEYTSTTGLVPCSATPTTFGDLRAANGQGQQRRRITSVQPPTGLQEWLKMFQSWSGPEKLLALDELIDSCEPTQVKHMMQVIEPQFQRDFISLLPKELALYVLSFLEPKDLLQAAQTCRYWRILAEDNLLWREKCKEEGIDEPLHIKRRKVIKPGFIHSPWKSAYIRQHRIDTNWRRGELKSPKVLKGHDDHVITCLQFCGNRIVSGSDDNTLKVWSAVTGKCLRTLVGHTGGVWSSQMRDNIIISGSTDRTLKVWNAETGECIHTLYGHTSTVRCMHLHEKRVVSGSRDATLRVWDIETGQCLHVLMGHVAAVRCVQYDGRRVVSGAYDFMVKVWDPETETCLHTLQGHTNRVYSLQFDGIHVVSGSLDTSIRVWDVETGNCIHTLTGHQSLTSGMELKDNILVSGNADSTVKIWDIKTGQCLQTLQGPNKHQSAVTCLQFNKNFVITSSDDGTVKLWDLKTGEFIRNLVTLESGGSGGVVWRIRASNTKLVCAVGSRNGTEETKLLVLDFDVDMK
Active calls of the source: *; ! = not confirmed by another sample.

SMILES	TEAD-YAP block	GPR151 activ	MITF primary	FBW7 activator
CCc1ccc(CN2CCC3(CC2)CC3C(=O)N2CCCN(C)CC2)cc1 (stereo unspecified)	-4	1	-20	0
CC(C)NCC(O)COc1ccc2c(c1)CCC2 (stereo unspecified)	23	-2	-8	0
COc1cc(Nc2nc(Nc3nc4ccccc4n3C)nc3c2ncn3-c2ccccc2)cc(OC)c1OC	42*	2	-10	0
Cc1ccc(NS(=O)(=O)c2cc(C(=O)O)cc(C)c2C)cc1	6	-1	-11	0
Cc1nnc(-c2ccc(N3CCc4ccccc4C3)c([N+](=O)[O-])c2)o1	45*	1	22	0
Clc1ccc(-c2nc(-c3ccccn3)no2)c(Cl)c1	98*	-11	8	0
CCOC(=O)CN1C(c2ccccc2Cl)Nc2ccc(Br)cc2C1c1ccccc1 (stereo unspecified)	11	-1	8	0
COc1cc(C(=O)N2CCN(c3cccc(Cl)c3)CC2)cc(OC)c1OC	52*	1	3	0
Cc1cnc(Nc2ccncn2)nc1NC1CCN(Cc2ccccc2)CC1	24	-3	-12	0
COc1cc(CN2CCC(O)CC2)cc(Br)c1O	-8	0	39	0
COc1ccc(-c2csc3ncc(C(=O)NCCCO)c(=O)n23)cc1	13	-1	19	1
O=C(c1cc([N+](=O)[O-])ccc1Cl)N1CCN(c2cccc(Cl)c2)CC1	32*	-1	-12	0
OCCC1CCCCN1c1ccnc2c(-c3cccc(C(F)(F)F)c3)cnn12 (stereo unspecified)	55*	-2	-7	0
N#Cc1c(/N=C/c2ccc(O)c(O)c2)sc2c1CCCC2	43*	0	6	0
CCN(CC)S(=O)(=O)c1ccc(C(=O)OCC(=O)c2ccc(F)cc2)cc1	10	0	5	0
O=C1CC2CS(=O)(=O)CC2N1CCN1CCOCC1 (stereo unspecified)	7	0	2	0
COc1ccccc1-n1cc(CN2CCN3C(=O)[C@H](CC(C)C)NC(=O)[C@H]3C2)cn1	7	-1	9	0
CCC1CCCCN1C(=O)COC(=O)/C(C#N)=C/c1ccc2c(c1)OCO2 (stereo unspecified)	-2	0	14	1
CNC(=O)c1ccccc1Nc1cc(Nc2ncccc2C)ncc1C(F)(F)F	40*	-2	36	0
CN(CC(=O)Nc1ccccc1Br)S(=O)(=O)c1cccs1	-3	1	-2	5.8*
CC1CCc2c(sc3nc(C(C)C)n4c(SCC(=O)N5CCOCC5)nnc4c23)C1 (stereo unspecified)	13	0	-7	0
Cc1cccc(N2CCN(C(=O)c3cccc(N4CCCC4=O)c3)C(C)C2)c1 (stereo unspecified)	58*	-1	2	0
CCOc1ccc(NC(=O)c2ccc(F)c(S(=O)(=O)N3CCCc4ccccc43)c2)cc1	43*	0	15	1
COc1cccc(C2=CC(c3ccccc3F)n3nnnc3N2)c1 (stereo unspecified)	44*	1	15	0
O=C1NC(=S)N/C1=C/c1ccc(-c2ccc(Cl)c([N+](=O)[O-])c2)o1	-4	0	14	1
SMILES	TEAD-YAP block	GPR151 activ	MITF primary	FBW7 activator
O=C(Cn1nnc(-c2ccc(S(=O)(=O)N3CCCC3)cc2)n1)NCc1ccco1	42*	1	3	0
Oc1c(I)cc(Cl)c2cccnc12	-7	0	4	0
COc1ccccc1NC(=O)Cn1cnc2sc(C(=O)Nc3ccc(C)c(F)c3)c(C)c2c1=O	-12	-1	12	1.9*
COc1cccc(OC)c1C(=O)n1nc(C)cc1C	9	0	16	0
CCOC(=O)c1ccc(S(=O)(=O)Nc2c(C(=O)OCC)oc3ccccc23)cc1	4	-2	10	0
O=C(O)c1cc(S(=O)(=O)N2CCOCC2)ccc1N1CCCC1	3	4	8	0
O=C(CC1C(=O)NCCN1CCCc1ccccc1)NCC1(O)CCCCC1 (stereo unspecified)	1	0	0	0
Cc1cccc(C2CC(=O)Nc3cc4c(cc32)OCCO4)c1 (stereo unspecified)	40*	0	19	1
Cc1cccc(NC(=O)c2nc(S(C)(=O)=O)ncc2Cl)c1	-19	-1	7	0
COc1ccc(C(=O)Nc2ccccc2)cc1S(=O)(=O)N1CCCc2ccccc21	19	-1	32	0
CCc1cccc(NC(=O)Nc2ccccc2)c1	-83	0	-9	1
NC(=O)/C(=N\O)c1nc(-c2ccc(Cl)cc2)cs1	32*	-2	21	0
COC(=O)C(C)Oc1cc(OC(C)C(=O)OC)c2c3c(c(=O)oc2c1)CCC3 (stereo unspecified)	44*	0	-12	1
Cc1cc(/C=C2\C(=O)NC(=S)N(c3ccc(F)cc3)C2=O)c(C)n1-c1cccnc1	0	-2	110*	0
COc1cc(C(C)=O)ccc1OCC(=O)Nc1nccs1	56*	-6	8	0
CSc1ccccc1C(=O)NCc1ccc2c(c1)OCO2	-1	0	3	0
CCN1C(=O)CC(Nc2ccc(N(C)C)cc2)C1=O (stereo unspecified)	6	0	25	0
OCCC1CCCCN1c1ccnc2c(-c3cccc(F)c3)cnn12 (stereo unspecified)	93*	0	-18	0
CC(C)CNC(=O)c1ccc2c(c1)CC(c1nc3ncc(-c4ccnc(N)n4)cc3[nH]1)CO2 (stereo unspecified)	-3	2	27	0
CC(C)(C)CN1CCN(Cc2nc(-c3ccc(F)cc3)cs2)CC1CCO (stereo unspecified)	44*	-2	0	0
Fc1ccc(-c2cc3c(nn2)Nc2ccccc2N3)cc1	86*	-5	5	0
Cc1ccc(NS(=O)(=O)c2cc(Br)cc3c2N(C(=O)C2CC2)CC3)cc1	40*	1	2	0
CCOC(=O)c1c(CS(=O)(=O)c2ccc(Cl)cc2)n(-c2ccccc2)c2cc(Br)c(OC)cc12	0	0	-4	0
CCn1c2ccccc2c2cc(CNCCc3ccccc3OC)ccc21	2	4	15	0
CCOC(=O)C1CCN(C(=O)COCC(=O)N2CCC(C(=O)OCC)CC2)CC1	-4	2	4	0
SMILES	TEAD-YAP block	GPR151 activ	MITF primary	FBW7 activator
COc1ccc(N2CCN(Cc3cccs3)CC2)cc1	0	1	55*	-1
CCOc1ccc(NC(=O)c2ccc(F)c(S(=O)(=O)N3CCN(c4ccccc4)CC3)c2)cc1	37*	1	0	0
CCC(=O)N/N=C(\C)CC(=O)Nc1cc(Cl)ccc1OC	-14	0	-6	0
CCOc1cc(/C=C2\C(=O)NC(=S)N(c3ccccc3)C2=O)ccc1O	20	-1	5	0
Cc1nnc(SCC#N)n1-c1ccc(N(C)C)cc1	0	0	-1	0
Cc1cc(C)c(CN2CCN(C3CCN(C(C)C)CC3)C(CCO)C2)cc1C (stereo unspecified)	1	-1	-2	0
CC(C)N1CCc2c(sc(NC(=O)C(C)(C)C)c2C(N)=O)C1	74*	0	13	1
O=C(Nc1cc(C(=O)Nc2ccc(S(=O)(=O)O)cc2S(=O)(=O)O)cc(C(=O)Nc2ccc(S(=O)(=O)O)cc2S(=O)(=O)O)c1)Nc1cc(C(=O)Nc2ccc(S(=O)(=O)O)cc2S(=O)(=O)O)cc(C(=O)Nc2ccc(S(=O)(=O)O)cc2S(=O)(=O)O)c1	-9	-2	24	0
